Compound activity (PubChem)
HPGD block: HPGD (human) dehydrogenase inhibition | P15428 | purified HPGD, NADH fluorescence kinetic, PGE2 substrate | Potency, µM, inactives show top-dose activity change, negative = inhibition, hits mostly inhibitors | 150,000 compounds, 4.3% hits | AID 894; further: potency means the concentration at half of the fitted maximal effect; on the % scale 0 is the no-effect control and ±100 the full control effect
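NADH formation kinetics: reaction with 30 uM PGE2 and 1 mM NAD+ (final), 20 nM enzyme, Tris-HCl pH 8 with Tween 20, after 15 min compound preincubation at room temperature. Fluorescence change, last versus first of five reads.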
PNC assembly inh: blocks assembly of the perinucleolar compartment | PC3M PTB-GFP, PNC prevalence imaging, 16 h; active compounds read low | activity change (PNC), negative = inhibition, % at 10 µM | 140,000 compounds, 3.1% hits;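 active means readout at or below -70, meaning at least 70% loss of cells showing the perinucleolar compartment, a nuclear body marking cancer cells; inconclusive means readout between -30 and a set limit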;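 further: plate controls were DMSO wells for no effect and camptothecin positive control wells for full effect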
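Compounds are pinned in duplicate onto adhered PC3M cells stably expressing GFP-tagged PTB and incubated 16 h at 37 C. Cells are then fixed, nuclei stained with Hoechst, and PNC-positive cells counted.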
ALDH1A1 block: inhibitors of human aldehyde dehydrogenase 1A1; 220,000 compounds, 7.3% hits; P00352; Potency, µM (series often up to 75.3 µM), for the others: at the highest dose activity, negative = inhibition, most hits filed as inhibitors; AID 1030; Purified ALDH1A1, NADH fluorescence, propionaldehyde substrate;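 further: potency means the concentration at half of the fitted maximal effect; plate controls were no enzyme wells and a reference inhibitor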
Target sequence (P00352 whole entry, looked up): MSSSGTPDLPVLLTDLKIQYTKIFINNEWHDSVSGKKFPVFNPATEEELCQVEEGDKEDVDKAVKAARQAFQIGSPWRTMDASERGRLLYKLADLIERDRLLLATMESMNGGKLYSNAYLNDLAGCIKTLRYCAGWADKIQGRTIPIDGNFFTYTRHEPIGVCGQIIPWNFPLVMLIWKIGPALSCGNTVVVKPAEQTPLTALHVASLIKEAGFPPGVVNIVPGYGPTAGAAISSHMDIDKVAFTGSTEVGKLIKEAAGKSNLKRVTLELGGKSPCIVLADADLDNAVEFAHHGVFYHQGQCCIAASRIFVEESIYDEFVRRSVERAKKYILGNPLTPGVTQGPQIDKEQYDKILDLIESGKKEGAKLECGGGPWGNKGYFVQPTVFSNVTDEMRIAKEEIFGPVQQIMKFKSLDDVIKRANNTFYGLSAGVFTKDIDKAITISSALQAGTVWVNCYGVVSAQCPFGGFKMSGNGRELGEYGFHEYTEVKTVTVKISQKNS
HTT ATP protect: Huntington cell model cytoprotection by ATP luminescence. PC12 HTT-Q103 induced, cytoprotection, ATP luminescence, 40 h. 230,000 compounds, 0.14% hits. AID 1471. Potency, µM (titrated, usually from 56.4 µM), for the others: cytoprotection (ATP increase), hits mostly activators; active means well fitted curve in the direction sought with a large enough effect; inconclusive means small, poorly fitted or top-dose-only effect, or another doubt; inactive means no such curve, though single readings can be large; an effect the other way counts as inactive or inconclusive; further: potency means the concentration at half of the fitted maximal effect; % of control where 0% means no effect; nearly all actives have a fitted effect of over 45% in size
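ATP quantification (ATPlite) reports survival of PC12 cells in which tebufenozide, 100 nM final, switches on Htt exon 1 with 103 glutamines linked to GFP; compounds are titrated.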
RGS12 GoLoco inh: inhibitors of human Gai1-RGS12 GoLoco interaction (red fluorophore); Gai1:RGS12 GoLoco peptide FP, rhodamine, 10 min; 230,000 compounds, 0.44% hits; AID 880; P63096; Potency, µM (titrated, usually from 61.6 µM), inactives show at the highest dose activity, negative = inhibition, usual class: inhibitors; active means well fitted inhibition curve with a large enough effect, not every such curve was filed as active; inactive means no such curve, though single readings can be large or run the other way; further: potency means the concentration at half of the fitted maximal effect; on the % scale 0 is the no-effect control and ±100 the full control effect; nearly all actives have a fitted effect of over 30% in size
HttQ103 aggreg: mutant huntingtin aggregation inhibition | PC12 HttQ103-GFP aggregates, Acumen cytometry, 40 h | Potency, µM (titrated, usually from 46.1 µM), inactives show top-dose activity change, negative = inhibition, actives largely listed as inhibitors | 220,000 compounds, 1.1% hits | AID 1688; active means well fitted curve in the direction sought with a large enough effect; inconclusive means small, poorly fitted or top-dose-only effect, or another doubt; inactive means no such curve, though single readings can be large; an effect the other way counts as inactive or inconclusive; further: potency means the concentration at half of the fitted maximal effect; on the % scale 0 is the no-effect control and ±100 the full control effect; nearly all actives have a fitted effect of over 60% in size
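PC12 cells stably carrying ecdysone-inducible HTT exon 1 Q103–GFP were induced with tebufenozide (100 nM final) and treated with library compounds in titration. GFP aggregates in lysates were counted by laser scanning cytometry.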
The depositor's hits bear a star; [ ] = another dose, or the depositor's remark. This is a sample that favours compounds with a hit; in the whole collection about 11% have one here. Unless noted, the call rests on the fitted dose curve; in most records, active means well fitted inhibition curve with a large enough effect (not every such curve was filed as active); inconclusive means small, poorly fitted or top-dose-only effect, or another doubt; inactive means no such curve, though single readings can be large or run the other way.

`NC(=O)c1ccc(NC(=S)NCc2ccco2)cc1` gave ALDH1A1 block inconclusive, HTT ATP protect -18%, RGS12 GoLoco inh 4% and HttQ103 aggreg -5%.
For CCOc1ccc(N2C(=O)CC(N3CCN(C(=O)c4ccco4)CC3)C2=O)cc1 (centres undefined) the results were HPGD block -3%, PNC assembly inh inconclusive, ALDH1A1 block 8.9µM*, HTT ATP protect -19%, RGS12 GoLoco inh -5% and HttQ103 aggreg 21%.
CC(C)Cc1nnc(NS(C)(=O)=O)s1 was read as HPGD block -19%, PNC assembly inh 20, ALDH1A1 block 25µM*, HTT ATP protect -24%, RGS12 GoLoco inh -5% and HttQ103 aggreg 2%.
Screening CCOC(=O)C1CCN(C(=O)c2ccc(CNS(=O)(=O)c3ccc(OC)cc3)cc2)CC1 returned ALDH1A1 block -9%, HTT ATP protect -26%, RGS12 GoLoco inh -1% and HttQ103 aggreg 3%.
Screening CN(Cc1cccs1)C(=O)/C=C/c1ccccc1[N+](=O)[O-] returned ALDH1A1 block 3.2µM*, HTT ATP protect -62%, RGS12 GoLoco inh 12% and HttQ103 aggreg inconclusive.
CCC1CSC(Nc2ccc(C(=O)/C=C/c3ccc(Br)cc3)cc2)=N1 (centres undefined) was read as HPGD block inconclusive, PNC assembly inh -103*, ALDH1A1 block 2%, RGS12 GoLoco inh 76% and HttQ103 aggreg 20%.
Screening CC(C)c1ccc(N(C(=O)c2csnn2)C(C(=O)NC(C)(C)C)c2cccnc2)cc1 (centres undefined) returned ALDH1A1 block 0.71µM*, HTT ATP protect -8%, RGS12 GoLoco inh 5% and HttQ103 aggreg 16%.
For CCNc1ncc2nc(-c3cccs3)c(=O)n(C)c2n1 the results were ALDH1A1 block inconclusive, HTT ATP protect -33% and RGS12 GoLoco inh 28%.
Screening CC(C)C1=C[C@@]23CC[C@@H]4[C@](C)(CCC[C@@]4(C)C(=O)O)[C@@H]2C[C@@H]1[C@@H](C(=O)O)[C@@H]3C(=O)O returned HPGD block -6%, ALDH1A1 block 13%[13.5 µM], HTT ATP protect -11%[10 µM] and RGS12 GoLoco inh 4%[14.2 µM].
`Clc1ccccc1C(Nc1ncccn1)Nc1ncccn1` gave HPGD block -6%, ALDH1A1 block 8%[13.5 µM], HTT ATP protect -9%[10 µM] and RGS12 GoLoco inh 4%[14.2 µM].
Screening N#Cc1ccccc1OC[C@H](O)CNCCNC(=O)Nc1ccccc1 returned HPGD block -3%, ALDH1A1 block -6%, HTT ATP protect 32µM* and RGS12 GoLoco inh 14%.
`O=C(O)Cn1cc(/C=C2\SC(=O)N(c3ccccc3)C2=O)c2ccccc21` gave ALDH1A1 block 22µM*, HTT ATP protect -11%[1.9 µM], RGS12 GoLoco inh 12% and HttQ103 aggreg -14%[9.22 µM].
`COC(=O)c1[nH]c2c(c1C)C(=O)CC(c1cccs1)C2` (centres undefined) gave HPGD block -7%, PNC assembly inh -85*, ALDH1A1 block 0%, HTT ATP protect -75%, RGS12 GoLoco inh 7% and HttQ103 aggreg inconclusive.
Cc1cc(NC(=O)c2noc3c2CCc2ccccc2-3)no1 was read as HPGD block -10%, PNC assembly inh -4, ALDH1A1 block 4%, HTT ATP protect -7%, RGS12 GoLoco inh 1% and HttQ103 aggreg -12%.
O=[N+]([O-])c1ccc(O)c2ncccc12 was read as HPGD block -19%, PNC assembly inh -8, ALDH1A1 block inconclusive, HTT ATP protect -289%, RGS12 GoLoco inh 1% and HttQ103 aggreg 3.5µM*.
Screening CCCn1c(-c2ccc(F)cc2)nc2c(NCCCN(CC)CC)nc(C)nc21 returned HPGD block inconclusive, ALDH1A1 block inconclusive, HTT ATP protect -1% and RGS12 GoLoco inh 8%.
NCCC[C@@H](CC(=O)N[C@@H]1CCCC[C@H]1C(=O)N[C@H](CC(=O)N[C@@H](CCC(=O)O)CC(=O)O)Cc1c[nH]c2ccccc12)NC(=O)C[C@H](CO)NC(=O)[C@@H]1CNCC[C@H]1N was read as HPGD block -6%, ALDH1A1 block inconclusive, HTT ATP protect 8%[1.9 µM] and RGS12 GoLoco inh -3%.
